# Measurements as given in ChEMBL document CHEMBL3988442, “University of Dundee, Small-Polar-MMV Screening Library” (2021).
# Target: AMP-activated protein kinase, AMPK (Homo sapiens) (UniProt P54646+O43741+P54619+Q9UGJ0+Q9Y478+Q13131+Q9UGI9)
# Test: AMP-dependent Kinase enzyme assay. An in vitro enzyme assay that detects ADP turnover that is directly proportional to AMPK activity. This uses naive AMPK that is activated during the assay with MK-8722
# Assay type: functional
# Parameters: scale not given: direction of the effect not stated beside the values
# Settings: 30 µM
row,SMILES,Percent Effect [%]
1,CN1CCN(c2ncc(CNCCCc3cccc(F)c3)cn2)CC1,4.72
2,COc1cccnc1NC(=O)COC1CCCC1,8.7
3,O=C(CCN1CCCCO1)N1CC[C@H](O)[C@@H](O)C1,-7.38
4,O=C(c1coc(-c2ccccc2)n1)N1CCCCC1,0.702
5,CCC(NC(=O)C(C)C)c1ccccc1C (stereo not given),8.49
6,Cc1nn(C)c(C)c1-c1ccc(=O)n(C(C)C(=O)NC2CCCC2)n1 (stereo not given),9.03
7,CCc1ccc(C(=O)NC[C@H]2CCCN2C(=O)c2ccc(CC)o2)o1,-0.868
8,O=c1[nH]nc(C2CC2)n1-c1cccc(Cl)c1,-10.6
9,CN(C)c1ncccc1NC(=O)COC1CCCC1,6.19
10,Cc1c(C(=O)N2CCC3(CCCNC3=O)C2)sc2nc[nH]c(=O)c12 (stereo not given),13.6
11,Cn1c(CN2CC[C@](C)(O)C(C)(C)C2)cc2ccccc21,12.4
12,CS(=O)(=O)c1ccc(-c2cc(C3CC3)c(C#N)c(N)n2)cc1,12.5
13,Cc1ncc(C(=O)N2CCCC2c2c(C)nn(C)c2C)s1 (stereo not given),1.37
14,Cc1sc(Oc2ccccc2Cl)nc1C(=O)O,10.7
15,COCCC1(C(=O)O)CCCN(c2cc(C)c3ccccc3n2)C1 (stereo not given),3.66
16,CCN(CCNC(=O)Nc1nnc(C)s1)C(=O)OC(C)(C)C,-0.666
17,COCc1nc(C2CC2)nn1-c1cc(Cl)ccc1OC,-8.6
18,Cc1noc(C)c1CNCC1CNc2ccnn2C1 (stereo not given),-0.962
19,CS(=O)(=O)c1ccc(Cl)c(C(=O)NCCC2=CCCCC2)c1,-0.566
20,Cc1cc(C(=O)NCCN2CCCCC2C)nn1C(C)(C)C (stereo not given),1.65

row,SMILES,Percent Effect [%]
1,CCc1nn(C)c(Cl)c1CN1CCCC2(C1)CN(C)C(=O)O2 (stereo not given),5.15
2,Cc1cc(-c2cnc(N3CCC(O)CC3)nc2C(C)C)on1,20.1
3,CC1CCN(CC(=O)N(C)CCc2noc(C3CC3)n2)C1=O (stereo not given),-1.6
4,C[C@@H]1CN(Cc2nc(C(N)=O)no2)CC[C@@]1(O)C1CCOCC1,5.22
5,CCn1cc(C(=O)NCCN2CCCc3ccccc32)c(C)n1,7.97
6,NC(=O)CN1CCc2c(Br)ccc(F)c2C1,1.51
7,COC(CNC(=O)c1ccc(NC(C)=O)cc1)c1cccc(Cl)c1 (stereo not given),1.2
8,CN1CCCN(c2ccc(F)cc2CNC(=O)c2ccsc2)CC1,5.4
9,CN(Cc1nc(C(C)(C)C)no1)C1CCS(=O)(=O)C1 (stereo not given),2.12
10,CCOC(=O)CC1(Nc2nc(C)nc3c2cnn3C)CCCCC1,14.9
11,CC(C)c1nnc(NC(=O)Cc2csc(-c3nnc[nH]3)n2)s1,6.49
12,Cc1cnc(N2CCN(C)CC2)nc1-c1ccnn1C,-3.23
13,COc1ccc([C@@H]2CN(C(=O)CCCc3cn[nH]c3)C[C@H]2N(C)C)cc1,2.77
14,CC(Oc1ccc2c(c1)OCO2)C(=O)N1CCC(N2CCCC2)CC1 (stereo not given),6.31
15,CC(C(=O)Nc1cccc(F)c1)N(C)CCN1CCOCC1 (stereo not given),0.543
16,O=C(NCc1cccnc1N1CCCCC1)c1ccc2c(c1)OCO2,-2.38
17,COc1cccc([C@@]2(O)CC[C@@H]3CN(C(=O)c4ccn(C)n4)C[C@@H]32)c1,12.3
18,N#CCc1ccc(NC(=O)N[C@H](CO)Cc2ccc(O)cc2)cc1,9.92
19,CCN(C)S(=O)(=O)N[C@H]1CN(c2ccc(F)cn2)C[C@@H]1C(C)C,-6.05
20,O=C1NC(C(=O)NCc2cccnc2Oc2ccc(F)c(F)c2)CO1 (stereo not given),0.367
